# Reference: ChEMBL document CHEMBL3988442, “University of Dundee, Small-Polar-MMV Screening Library” (2021)
# Out of some 48,000 compounds screened, about 13,000 (27%) showed an effect of 50% or more. The list shows a part of the results.
# Test system: Wolbachia pipientis
# Experiment: Anti-Wolbachia Cell-Based Screen
# Type: functional
# Parameters: scale not given: in the data most compounds retested in dose-response had high values
# Conditions: 5 µM
row,SMILES,Percent Effect [%]
1,O=C(O)C(F)(F)F.O=C(c1cnccn1)N1CCc2ncnc(-c3cccnc3)c2CC1,-7.804
2,CNCC(=O)N1CCCC(c2ccnc(Nc3cnccn3)n2)C1 (stereo not drawn),90.62
3,O=C(Cc1cccs1)N1CCC2(CCCN(CC3CCOCC3)C2)C1 (stereo not drawn),-3.748
4,Cc1nc2c(NCC(C)N(C)c3ccccc3)ncnc2o1 (stereo not drawn),-36.58
5,CCc1ccc(C2COCCN2C(=O)Nc2ccc(C#N)cc2)o1 (stereo not drawn),-6.805
6,CCn1cnnc1C1CCN(C(=O)c2cnc(C3CC3)s2)CC1,-9.527
7,COc1cc(/C=C/c2ncc(C(=O)O)s2)cc(Cl)c1O,10.97
8,Cc1cnc(C(=O)N2C[C@@H]3CN(CC4CCCC4)CCO[C@@H]3C2)cn1.O=C(O)C(F)(F)F,-8.351
9,Cc1cc(C)n(CC2CCCCN2C(=O)c2ccc3c(c2)OCO3)n1 (stereo not drawn),-4.429
10,CN(Cc1cccc(Cl)c1)C(=O)Cn1nc(-c2ccc(F)cc2)oc1=O,-8.099
11,O=C(O)c1ccccc1-c1ccc(CN2CCCC(O)C2)cc1 (stereo not drawn),104.1
12,O=C(NCc1ccco1)N1CCCCC1c1nc(C2CC2)no1 (stereo not drawn),74.85
13,Cc1ccc(C(=O)N2CCc3ncnc(-c4cnn(C)c4)c3CC2)cn1.O=C(O)C(F)(F)F,114
14,O[C@@H]1C[C@@H](c2nc(-c3ccccc3)no2)N(Cc2cccnc2)C1,4.417
15,CN(C)S(=O)(=O)N(C)C(c1cccc(F)c1)c1ccccn1 (stereo not drawn),51.58
16,O=C(CN1CCOC(Cn2cccn2)C1)NCc1cccs1 (stereo not drawn),2.249
17,Cc1ncc(-c2ccnc(SCCN)n2)c(-c2ccco2)n1,79.73
18,CNC(=O)CN1C(=O)CCC12CCCN(Cc1ccccc1F)C2 (stereo not drawn),-35.38
19,O=C(NCCn1cccc1)C1CCN(C2CCCCC2)CC1,3.682
20,CN(CC(=O)Nc1cccnc1)CC1CCCN1c1cccnn1 (stereo not drawn),-11.55
21,Cc1nccn1C1CCCN(C(=O)c2ccc3c(c2)COC3)C1 (stereo not drawn),0.6755
22,CC(C)(C)OCCN(Cc1cccc(O)c1)C1CCC(O)CC1 (stereo not drawn),-0.1894

row,SMILES,Percent Effect [%]
1,CC(C)CC(NC(=O)c1cc(-c2cccn2C)n[nH]1)c1ncnn1C (stereo not drawn),13.42
2,CCOc1ccc(CC(CNC(=O)c2ccc(C)s2)C(N)=O)cc1 (stereo not drawn),-16.33
3,CCc1noc(C(C)N2CCN(Cc3nnc(C4CC4)o3)CC2)n1 (stereo not drawn),4.733
4,O=C(O)COc1ccc(Cl)cc1CN1CCC2(CCOCC2)CC1,5.352
5,O=C(O)[C@@H]1CN(C(=O)c2ccc3[nH]nnc3c2)C[C@H]1c1ccccc1,101.1
6,COc1ccc(CN[C@H]2CC[C@@]3(CCC(=O)N3)CC2)cc1.O=C(O)C(F)(F)F,13.86
7,O=C(Cc1ccsc1)NCC1Cn2nnc(-c3ccoc3)c2CO1 (stereo not drawn),-0.8336
8,CN(C)C(=O)C1CCc2nnc(CNC(=O)c3ccc(Cl)cc3Cl)n21 (stereo not drawn),114.2
9,CCn1ccnc1CN1CCN(C(C)C(=O)N2CCCC2)CC1 (stereo not drawn),111.2
10,COc1ccc(CC(=O)NCCNS(=O)(=O)c2ccc(C)cc2)cc1,90.25
11,CN(Cc1ccco1)C[C@H]1OC[C@@H]2CCN(Cc3cccs3)C[C@@H]21.O=C(O)C(F)(F)F.O=C(O)C(F)(F)F,-12.79
12,CCc1cnc(C)nc1NCCN1CCCC(C(N)=O)C1 (stereo not drawn),3.304
13,c1cnnc(N2CCCC(NCc3nc(C4CC4)no3)C2)c1 (stereo not drawn),9.898
14,CCc1nc(C)c([C@H]2CN(C)C[C@@H]2C(=O)NCc2ccccc2OC)[nH]1,-8.879
15,Cc1nn(C)c2nc(NC(C)c3n[nH]c(=O)[nH]3)sc12 (stereo not drawn),96.4
16,O=C(CNc1ccc(OCC2CCOCC2)cc1)NCc1ccco1,93.4
17,O=C(CN1C(=O)CCC1=O)N1CCC(S(=O)(=O)Cc2ccco2)CC1,3.229
18,COc1ccc([C@@H]2CN(Cc3cccnc3N)C[C@H]2NC(C)=O)cc1,100.4
19,O=C(O)C(F)(F)F.O=C(O)C(F)(F)F.O=C(O)[C@]12CCCN(Cc3ccsc3)C[C@H]1CN(c1ccccn1)C2,-13.21
20,Cc1ccc(Oc2ncccc2CNC2CCOCC2)cn1,-4.901
21,COCc1csc(NC(=O)NCc2ccc(C)s2)n1,0.0103
22,O=C(C1CC(=O)N(c2n[nH]c3cc(Br)ccc23)C1)N1CCSCC1 (stereo not drawn),118.9

row,SMILES,Percent Effect [%]
1,COCC(=O)N1CC[C@@H]2CN(Cc3cccc(Cl)c3)S(=O)(=O)[C@@H]2CC1,-12.94
2,CN(C)c1nc2c(c(NCc3cc(O)ncn3)n1)CCCC2,14.14
3,CN(C)C(=O)CN1CCC2(CCN(Cc3nccs3)CC2)C1=O.O=C(O)C(F)(F)F,-19.71
4,CC(C)CNC1(Cc2cc(-c3ccccc3)on2)COC1,-15.39
5,Cc1ccc(S(=O)(=O)N(C)c2ccsc2C(=O)NCC(C)C)cc1,110.5
6,CC(=O)N1CCCC1c1nnc2n1CCCCC2 (stereo not drawn),5.226
7,CCOC(C)c1nc(CN2CCNCC2)cs1 (stereo not drawn),1.236
8,CN(C)C(=O)c1cccc(CCNS(C)(=O)=O)c1,-0.05313
9,CC(=O)N1CCCCC1c1nnc2n1CCNC2 (stereo not drawn),131
10,COCc1nccc(C2CCCN(Cc3ccccc3C#N)C2)n1 (stereo not drawn),-3.966
11,OCCN1CCN(Cc2coc(-c3ccccc3)n2)CC1,106.5
12,CC(C)c1n[nH]c(C2CN(C(=O)c3csnn3)CCO2)n1 (stereo not drawn),4.906
13,CCSCCNc1nc(-c2ccccn2)nc2c1c(C)nn2C,-9.72
14,NC(=O)CN1CCC(C(=O)NCc2ccc3c(c2)OCCCO3)CC1,-4.067
15,Cc1nccc(-c2cccc(NCC(=O)N3CCNC3=O)c2)n1,6.599
16,c1cnc(N2CCc3onc(CN4CCCC4)c3C2)cn1,88.59
17,O=C1[C@@H]2CCN(CC3CC3)C[C@@H]2OCCN1c1ccsc1,-4.722
18,CCN(CCn1cccn1)Cc1nc(-c2cccs2)oc1C,6.026
19,CS(=O)(=O)N1CCC(Oc2cnccn2)CC1,-17.13
20,CCN(Cc1c(C)nn(C)c1C)C(=O)C1COc2ccccc2C1 (stereo not drawn),-5.134
21,Cc1nc(C(NS(=O)(=O)N(C)C)c2ccccc2F)no1 (stereo not drawn),-14.73
22,Cc1ccc(CSCCn2nc3ccccn3c2=O)cc1,-0.2652

row,SMILES,Percent Effect [%]
1,O=C1C[C@H]2CC[C@@H](CN1)N2C(=O)CCc1ccsc1,104.7
2,Cn1ccnc1CN1CCC2(CCC(=O)N2CCN2CCCC2)CC1.O=C(O)C(F)(F)F.O=C(O)C(F)(F)F,107.9
3,CCN(CC)C(=O)N1CCN(CCc2ccncc2)CC1,2.653
4,O=C(CCN1CCCO1)N1CC[C@@H](CNC(=O)N2CCCC2)[C@H](O)C1,5.965
5,Cc1occc1C(=O)NC1CCN(C(=O)Nc2cccnc2)CC1,26.57
6,CCS(=O)(=O)N1CCn2cc(CN(C)Cc3ccco3)nc2C1,-9.31
7,Cc1cccc(CN2CCCC3(CCN(C4CCSCC4)C3)C2=O)c1 (stereo not drawn),-3.098
8,CNc1cc(C)nc(-c2cc(NCCO)nc3[nH]ccc23)n1,88.51
9,Cc1nc(C(C)(C)C)sc1C(=O)NCCn1ccnc1,6.238
10,Cc1ccc(N2CCCC(NC(=O)Nc3cnn(C)c3)C2=O)cc1 (stereo not drawn),10.21
11,CNC(=O)c1sccc1S(=O)(=O)Nc1ccc(C)cc1,10.06
12,CNCc1ccc([C@@H]2CN(C(C)=O)C[C@H]2C(N)=O)cc1.Cl,129.4
13,CN(C(=O)CSc1ccccn1)C1CCCN(CCc2ccccc2)C1 (stereo not drawn),-2.321
14,O=C1CC(c2ccccc2)C2(CCN(C(=O)c3cnccn3)CC2)N1 (stereo not drawn),-7.237
15,COCCN(CCOC)C(=O)c1cc(F)cc2[nH]cnc12,18.56
16,CC(C)c1nc(CN(C)Cc2cnc(N3CCOCC3)nc2)no1,-9.471
17,Cc1cnn(CCC(=O)N2CCN(c3nc(C)cs3)CC2)c1,-7.951
18,CSc1nnc(CNC(=O)Nc2ccccc2F)n1C,133
19,CC(C(=O)NCc1ccc(N2CCCC2)nc1)n1cncn1 (stereo not drawn),95.49
20,Cc1cc2cccc(C(=O)N3CCOC4(CNCCOC4)C3)c2o1 (stereo not drawn),-17.55
21,O=C(Nc1ccccc1-c1cccs1)N1CCN(CC(F)F)CC1,-15.51
22,CCn1cnnc1CNC(=O)NCC(O)c1ccc(OC)cc1 (stereo not drawn),3.56

row,SMILES,Percent Effect [%]
1,O=C(O)C1CCN(c2nc3c(-c4ccccc4F)csc3c(=O)[nH]2)CC1,-3.996
2,COCCN(Cc1ccoc1)C(=O)c1ccc(Cl)s1,106
3,COCCN(C(=O)c1ccccn1)c1nc2c(s1)CCc1c-2cnn1C,88.66
4,Cc1nn(C)c(Cl)c1C1CCCN1Cc1nc(-c2ccco2)no1 (stereo not drawn),77.16
5,Cc1ccnc(NC(=O)c2ccc(Cl)o2)c1,-0.2777
6,CCN1C(=O)CCC12CCCN(Cc1nccs1)C2.O=C(O)C(F)(F)F (stereo not drawn),30.34
7,Cc1cc(C(=O)N2CCCC2c2nc(C)cc(O)n2)on1 (stereo not drawn),93.31
8,Cc1ccsc1CN(C)c1nc2c(cnn2C(C)(C)C)c(=O)[nH]1,-15.84
9,COCC(=O)Nc1cc(Br)cnc1OCC(F)(F)F,-8.259
10,Cn1ccc(CN2CCC(Oc3ccccc3)CC2)cc1=O,0.4399
11,O=C(NCC1(c2ccc(F)cc2)CCC1)N1CCC2(CCOCC2)C1,-1.308
12,CC(=O)c1cccc(NC(=O)N(CCO)C2CCc3ccccc32)c1 (stereo not drawn),6.805
13,CC(NC(=O)N(C)Cc1ccc2c(c1)OCCO2)c1nncn1C (stereo not drawn),-31.29
14,CNS(=O)(=O)CCNc1cc(C)nc2cc(C)nn12,-6.261
15,NC(=O)CCN(C(=O)CSc1ccc(F)cc1)c1ccc(F)cc1,-8.487
16,COc1ccc(CN2C[C@@H](CN(C)C)[C@@H](CO)C2)cc1OC,17.76
17,CSc1ccc(NCC(=O)NCC(=O)N2CCCC2)cc1F,-3.658
18,O=C(CC1CCCC1)N1CC[C@H]2[C@H]1CCN2c1nncs1.O=C(O)C(F)(F)F,10.49
19,CN1CCN(Cc2cn3c(n2)CN(C2CCOCC2)CC3)CC1.O=C(O)C(F)(F)F.O=C(O)C(F)(F)F.O=C(O)C(F)(F)F,107
20,O=C(c1cc(F)ccc1F)C1CCN(C(=O)c2cccnc2O)CC1,-3.966
